What was measured:
Assay type in all cases: functional
[1] = molecular target: Solute carrier family 2, facilitated glucose transporter member 1 (Homo sapiens) (UniProt P11166); assay: ST_JUDE_LEISH: Cytotoxicity at 2uM final concentration against transgenic Leishmania Mexicana promastigotes LmGLUT1 that are glucose transport deficient and complemented with the human glucose transporter GLUT1. Activity is measured by DNA content using SYBR green in vitro
[2] = molecular target: Hexose transporter 1 (Plasmodium falciparum) (UniProt O97467); assay: ST_JUDE_LEISH: Cytotoxicity at 2uM final concentration against transgenic Leishmania Mexicana promastigotes LmPfHT that are glucose transport deficient and complemented with the Plasmodium falciparum hexose transporter. Activity is measured by DNA content using SYBR green in vitro
[3] = molecular target: Glucose transporter (Leishmania mexicana) (UniProt O61059); assay: ST_JUDE_LEISH: Cytotoxicity at 2uM final concentration against transgenic Leishmania Mexicana promastigotes LmGT2 that are glucose transport deficient and complemented with the L. Mexicana glucose transporter 2. Activity is measured by DNA content using SYBR green in vitro

Sequence of Solute carrier family 2, facilitated glucose transporter member 1 (Homo sapiens) (P11166 whole entry): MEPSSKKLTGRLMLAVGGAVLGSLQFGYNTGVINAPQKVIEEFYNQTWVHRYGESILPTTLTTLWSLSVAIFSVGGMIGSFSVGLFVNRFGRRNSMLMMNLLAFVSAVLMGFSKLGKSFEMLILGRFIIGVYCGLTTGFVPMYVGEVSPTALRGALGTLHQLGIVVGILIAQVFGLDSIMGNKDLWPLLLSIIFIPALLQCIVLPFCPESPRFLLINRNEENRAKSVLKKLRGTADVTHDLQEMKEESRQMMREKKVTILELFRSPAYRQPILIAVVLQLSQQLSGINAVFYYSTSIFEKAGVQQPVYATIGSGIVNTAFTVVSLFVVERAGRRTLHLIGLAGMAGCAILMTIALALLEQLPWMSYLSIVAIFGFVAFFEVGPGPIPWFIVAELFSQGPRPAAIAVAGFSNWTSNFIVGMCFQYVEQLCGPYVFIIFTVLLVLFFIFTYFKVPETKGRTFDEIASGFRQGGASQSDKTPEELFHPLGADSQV

Row | Structure (SMILES) | inhibition [1] [%] | inhibition [2] [%] | inhibition [3] [%]
1 | COc1cccc2[nH]c(NCCCNCc3cc(Br)cc(Br)c3)nc12 | 3.51 | 1.26 | 2.63
2 | CN1CCCC(COc2cc3c(cc2Br)CCN3C(=O)Nc2ccc(-c3ccncc3)c(Cl)c2)C1 (centres undefined) | 9.37 | 5.78 | 3.35
3 | COc1ccc2nccc(NCC3(O)CCC(NCc4cc5c(cn4)OCCO5)CC3)c2n1 (centres undefined) | -1.99 | -1.9 | -2.58
4 | CCOc1ccc(-c2nonc2NC(=O)c2ccc(F)cc2)cc1OCC | -2.77 | 2 | 1.5
5 | N#Cc1ccc(OCCN(Cc2ccccc2C(F)(F)F)c2ccc(C#N)c(C(F)(F)F)c2)cc1 | 10.1 | 9.42 | 8.53
6 | Oc1cc(-c2cccc(C(F)(F)F)c2)nc(Nc2ccc(Cl)c(Cl)c2)n1 | 0.75 | 0.89 | 0.9
7 | Cn1cnc(CCNC(=O)c2ccc(-c3cccc(-c4nc5cc(F)ccc5[nH]4)c3)cc2)c1 | 2.97 | 1.64 | 0.52
8 | O=C1NC(=O)C(c2ccc(Cl)cc2)=C1Nc1cccc(S(=O)(=O)C(F)(F)F)c1 | 1.37 | 0.65 | 1.48
9 | COc1ccccc1CCNc1nc(C)cc(N[C@@H](CC(C)C)C(=O)Nc2ccccc2)n1 | 4.84 | 6.02 | -0.58
10 | Cc1cc(OCC2CCCN(c3ncc(C(=O)NC4CC4)cc3Cl)C2)ccc1F (centres undefined) | 0.51 | 1.78 | 0.81
11 | Clc1ccc(-c2cc(-c3csc(NCCN4CCCCC4)n3)on2)cc1 | 6.93 | 7.19 | 5.8
12 | CCCNCc1ccc(-c2ccc(CN(CCOC)C(=O)c3cnc(C)cn3)cc2)nc1 | -0.38 | 0.25 | 0.24
13 | CCOc1ccccc1N1CCN(CCCNC(=O)/C(=C/C=C/c2cc3cc(Cl)c(Cl)cc3[nH]2)OC)CC1 | 1.44 | -0.07 | 1.24
14 | CN1CCN(c2ccnc3ccc(NC(=O)Nc4ccc(Cl)c(Cl)c4)cc23)CC1 | 6.24 | 6.07 | 6.56
15 | CCOc1ccc2c(=NN=Cc3cc(OC)c(OC)c(OC)c3)cc(C)[nH]c2c1 | 2.5 | 1.22 | -0.3
16 | CC(=O)Nc1ncc(C(=O)Nc2ccc(-c3cccc(-c4nc5cc(F)ccc5[nH]4)c3)cc2)s1 | 6.62 | 7 | 6.95
17 | CC1CN(Cc2ccccc2)CCN1c1ccc(NC(=O)c2ccc(F)cc2)cc1 (centres undefined) | -1.05 | -1.7 | -3.4

Row | Structure (SMILES) | inhibition [1] [%] | inhibition [2] [%] | inhibition [3] [%]
18 | Nc1nc(F)nc2nc[nH]c12 | 29.6 | 29.2 | 22
19 | O=C(NC1CC1)c1ccc(N2CCCC(COc3ccccc3F)C2)nc1 (centres undefined) | 2.73 | 1.75 | 2.62
20 | O=C(/C=C/c1ccc(Cl)c(Cl)c1)NCC1CCN(Cc2ccc(O)cc2)CC1 | 69.6 | 57.8 | 46.2
21 | Cc1cccc2nc(-c3ccc(-c4ccc(CN5CCC(CCN6CCCCC6)CC5)cc4)cc3)[nH]c12 | 8.93 | 7.95 | -1.41
22 | O=C(Cc1c[nH]cn1)Nc1cccc(-c2ccc(-c3nc4cc(C(F)(F)F)ccc4[nH]3)cc2)c1 | 3.54 | 3.75 | 1.97
23 | Cc1c(C)n(C2CCCC2)c2ncnc(OC3CCN(CC(=O)NC4CC4)CC3)c12 | 9.5 | 6.34 | 7.75
24 | Cc1ccc(CN2CCC(C(=O)Nc3ccc(-c4cc5ccccc5[nH]4)cc3)CC2)o1 | 17.3 | 9.24 | 4.6
25 | O=C(NCCc1ccc(Cl)c(Cl)c1)[C@@H]1CCCN1C(=O)c1ccc(O)c(-c2cccc(C(F)(F)F)c2)c1 | 1.34 | -0.04 | -2.44
26 | COc1ccc(Oc2ccc(Nc3ccnc4ccc(C(F)(F)F)cc34)cc2)cc1OC | 7.8 | 6.26 | 12.3
27 | O=C(/C=C/c1ccc(Cl)c(Cl)c1)NCCCCCN1CCC(NC(=O)NC2CCCC2)CC1 | 1.11 | 1.93 | 0.26
28 | COc1ccc(/N=[N+](\[O-])c2ccccc2/[N+]([O-])=N/c2ccc(OC)cc2)cc1 | 1.29 | 1.73 | 1.68
29 | COC(=O)c1cc(NC(=O)Nc2ccc(Cn3ncc(N4CCCNCC4)c(Cl)c3=O)cc2)cc(C(=O)OC)c1 | 0.7 | 1.45 | 1.92
30 | CCc1cn2c3c(cc(C(=O)N[C@@H](Cc4cccc(Cl)c4)[C@H](O)CNC4CCOCC4)cc13)N(C)S(=O)(=O)CC2 | 2.87 | -0.33 | 1.44
31 | N#CCCN1CCN(Cc2cccc(-c3ccc(-c4nc5cc(F)ccc5[nH]4)cc3)c2)CC1 | 4.34 | 0.68 | 3.71
32 | N=c1n(Cc2ccccc2)c2ccccc2n1CC(O)c1ccc(Cl)c(Cl)c1 (centres undefined) | -0.72 | 1.71 | 1.3
33 | CS(=O)(=O)c1cccc(-c2cnc(N)c3cc(-c4ccc5c(c4)OCO5)ccc23)c1 | 8.59 | 8.33 | 7.36
